Consider 40 compounds from PubChem BioAssay (EPA / NIEHS).

Active and inactive are the calls of the source. The calls were made as follows: active = hit-call score of the fitted dose curve at least 0.9, where 1 is the maximum; inactive = score below 0.9.

This experiment can be described thus: ATG_CRE_CIS: Attagene CIS-FACTORIAL HepG2 Assay for human cAMP Responsive Element (CRE) binding protein 3 (AID 2282926). Particulars: HepG2 CRE cis-reporter, Attagene multiplexed mRNA; actives raise or lower the signal. The method, then: ATG_CIS is a cell-based, multiplexed-readout assay that uses HepG2, a human liver cell line, with measurements taken at 24 hours after chemical dosing in a 24-well plate.ATG_CRE_CIS is one of 52 assay component(s) measured or calculated from the ATG_CIS assay. It is designed to make measurements of mRNA induction, a form of inducible reporter, as detected with fluorescence intensity signals by Reverse transcription polymerase chain reaction (RT-PCR) and Capillary electrophoresis technology.Data from the assay component ATG_CRE_CIS was analyzed into 1 assay endpoint. This assay endpoint, ATG_CRE_CIS, was analyzed with bidirectional fitting relative to DMSO as the negative control and baseline of activity. Using a type of inducible reporter, measures of mRNA for gain or loss-of-signal activity can be used to understand the reporter gene at the transcription factor-level as they relate to the gene CREB3. Furthermore, this assay endpoint can be referred to as a primary readout, because this assay has produced multiple assay endpoints where this one serves a reporter gene function. To generalize the intended target to other relatable targets, this assay endpoint is annotated to the dna binding intended target family, where the subfamily is basic leucine zipper.
Human liver HepG2 cells are transiently transfected with multiple reporter transcription units (MRTUs) in 6-well plates using FuGene 6 reagent (Roche; 3 ml FuGene/1 mg DNA). The MRTU constructs are regulated by a cis-regulating element (promoter). […] A major difference between the CIS and TRANS system is that in CIS activities of endogenous TFs are measured, whereas the TRANS assay evaluates changes in activities of exogenous, chimeric NR-Gal4 proteins. […] At the end of 24 hour incubation, total RNA was isolated using TriZol reagent (Invitrogen). The isolated RNA is then reverse-transcribed using oligo(dT) primer and Mo-MLV reverse transcriptase (Invitrogen) with DNAse I (Ambion) treatment for 30 min. The one-tenth of the produced cDNA was amplified by PCR using Taq DNA polymerase (Invitrogen) and two reporter sequence-specific primers. The PCR products were fluorescently labeled by primer extension with 6-arboxyfluorescein (6-FAM) 5'-labeled reporter sequence-specific primer (2 min at 95 C, 20 s at 68 C and 10 min at 72 C) and these products were digested with 5U of HpaI (New England Biolabs) for 2h at 37 C. The fragments were purified using Qiaquick PCR columns (Qiagen), analyzed on an ABI 3130xL genetic analyzer (Applied Biosystems) with peak positions identified by using a set of X-rhodamine (ROX)-labeled MapMarker1000 molecular weight standards (BioVentures). The raw capillary electrophoresis data was processed using Attagraph software (Attagene).
Take `CC1CCCC1.[C-]#[O+].[C-]#[O+].[C-]#[O+].[Mn]`: the outcome was inactive. Same read-out and setting: the same measure for `BrCBr`: “inactive”.

For `C[N+](C)=CCl`, the result was inactive. On the same count and under the same terms, the value for `CN(C)N` was “inactive”. On the same count and under the same terms, the same measure for `C=CCN(CC=C)C(=O)C(Cl)Cl`: “inactive”; for `CC(C)(C)C(O)C(Oc1ccc(-c2ccccc2)cc1)n1cncn1` (stereo not given): “inactive”. `SCc1ccco1`: the compound was classed as inactive. The same measure, in the same setting: the same measure for `CC(C)C(=O)Cl`: “inactive”. As for `CC(C)C#N`, the outcome was inactive. Turning to `CCCCCCCCCCCC#N`, the result was inactive. The same measure, in the same setting: the value for `O=P(O)(Oc1ccccc1)Oc1ccccc1` was “inactive”. The same measure, in the same setting: the value for `CCc1cc(C)cc(CC)c1-c1c(OC(=O)C(C)(C)C)n2n(c1=O)CCOCC2` was “inactive”; that for `C[C@]12CC[C@H]3[C@@H](CC[C@@]45O[C@@H]4C(O)=C(C#N)C[C@]35C)[C@@H]1CC[C@@H]2O` was “inactive”; that for `CCCC=NO` was “inactive”.

For the compound `CCc1cccc(C)c1N(C(=O)CCl)[C@@H](C)COC`, the outcome was inactive. Same read-out and setting: the same measure for `ClCC(Cl)Cl`: “inactive”; for `O=[N+]([O-])O`: “inactive”. Still for that read-out and setting: the same measure for `O=C1C(Cl)=C(Cl)C(=O)C(Cl)=C1Cl`: “inactive”; for `N#CCCCCC#N`: “inactive”. Same read-out and setting: the same measure for `CN(N=O)c1ccccc1`: “inactive”. With `O=C=Nc1ccccc1`, the outcome was inactive.

For `CCOC(=O)NC(=S)Nc1ccccc1NC(=S)NC(=O)OCC`, the call was inactive. Still for that read-out and setting: the same measure for `CC1CCC(=O)O1` (stereo not given): “inactive”. As for `c1ccc(Nc2ccc3ccccc3c2)cc1`, the call was inactive. As for `CC(C)(c1cc(Cl)c(O)c(Cl)c1)c1cc(Cl)c(O)c(Cl)c1`, the outcome was inactive. On the same count and under the same terms, the value for `Nc1ccccc1C(=O)OCCc1ccccc1` was “inactive”; that for `CC(C)(Cl)Cl` was “inactive”.

One may read the AC50 as the midpoint of the concentration-response curve, whichever way the signal moves. Take `O=[N+]([O-])C=Cc1ccccc1`: the concentration at half-maximal activity (AC50) was 20 µM (active). Consider `Clc1ccc(-c2ccccc2)cc1`, for which the outcome was inactive. The same measure, in the same setting: the value for `CC(C)COP(=O)(OCC(C)C)OCC(C)C` was “inactive”; that for `CC(C)c1ccc(O)cc1` was “inactive”. On the same count and under the same terms, the same measure for `O=C(O)CCCc1ccc(N(CCCl)CCCl)cc1`: “inactive”; for `CC=Cc1ccc2c(c1)OCO2`: “inactive”.

On to `COc1cc(OC)c(OC)cc1C=O`, for which the call was inactive.

On to `CN1C(=O)CCS(=O)(=O)C1c1ccc(Cl)cc1` (stereo not given), for which the compound was classed as inactive. On the same count and under the same terms, the same measure for `O=C(O)c1cc[c]([Hg][Cl])cc1`: “inactive”; for `COC(=O)COc1ccc(Cl)cc1Cl`: “inactive”. Turning to `Oc1ccc(C2(c3ccc(O)cc3)c3ccccc3-c3ccccc32)cc1`, the AC50 is 8.42 µM (active). Take `C#CC1(O)CCCCC1`: the call was inactive.

Consider `C=CC(=O)OCCCCOC(=O)C=C`, for which the compound was called inactive.
